Data taken from PubChem BioAssay (NCI).
About 79,000 compounds went through this panel and 15% of them were active in at least one assay; those are over-represented in the sample as a whole. Unmarked numbers belong to inactive results. Calls of active or inactive are those of the source. No stated cut-off is given here; in the data, active means growth inhibition above about 70%; inactive means the rest.

Assays:
[1] = NCI Yeast Anticancer Drug Screen. Data for the rad52 strain (AID 147);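 further: 0% = growth of vehicle-treated control cultures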; conditions: S. cerevisiae rad52 mutant growth inhibition, active compounds read high
Method in brief: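 Read-out: growth inhibition versus vehicle-treated controls. Cells were a DNA repair-deficient yeast strain treated with compounds.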

[2] = NCI Yeast Anticancer Drug Screen. Data for the wt1 strain (AID 149);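 further: 0% = growth of vehicle-treated wt1 cultures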; conditions: S. cerevisiae wt1 strain (SPY 50644) growth inhibition, active compounds read high
Method in brief: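 Vehicle-normalised growth inhibition; strain wt1; compound exposure.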

[3] = NCI Yeast Anticancer Drug Screen. Data for the rad50EPP+ strain (AID 151);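 further: 0% = growth of vehicle-treated control cultures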; conditions: S. cerevisiae rad50 mutant strain, active compounds read high
Method in brief: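 Growth inhibition read against vehicle controls in rad50EPP+ yeast, a strain altered in DNA damage repair, after compound exposure.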

[4] = NCI Yeast Anticancer Drug Screen. Data for the mgt1 strain (AID 153); conditions: S. cerevisiae mgt1 mutant growth inhibition, active compounds read high
Method in brief: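 mgt1 yeast grown with test compound; read-out is growth inhibition versus vehicle-treated cultures.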

[5] = NCI Yeast Anticancer Drug Screen. Data for the rad50 strain (AID 155);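 further: 0% = growth of vehicle-only cultures of the same strain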; conditions: S. cerevisiae rad50 strain growth inhibition, active compounds read high
Method in brief: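 A DNA repair-deficient yeast mutant serves as the test organism; compound-induced growth inhibition is calculated against vehicle-treated cells.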

[6] = NCI Yeast Anticancer Drug Screen. Data for the mec2-1 strain (AID 157); conditions: S. cerevisiae mec2-1 strain, active compounds read high
Method in brief: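 Yeast mec2-1 mutant treated with compound. Readout: growth inhibition vs vehicle controls.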

[7] = NCI Yeast Anticancer Drug Screen. Data for the rad14 strain (AID 159);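 further: 0% = growth of vehicle-treated control cultures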; conditions: S. cerevisiae rad14 strain growth inhibition, active compounds read high
Method in brief: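 Vehicle-treated cultures served as the baseline for growth inhibition of a DNA repair-mutant yeast strain exposed to each compound.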

[8] = NCI Yeast Anticancer Drug Screen. Data for the sgs1 mgt1 strain (AID 161);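 further: 0% = growth of cultures given vehicle only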; conditions: S. cerevisiae sgs1 mgt1 strain, active compounds read high
Method in brief: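 Test agents were incubated with a DNA-repair-mutant yeast strain. Growth was then read and compared against vehicle-treated controls.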

[9] = NCI Yeast Anticancer Drug Screen. Data for the CLN2oe strain (AID 163);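 further: 0% = growth of vehicle-only control cultures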; conditions: S. cerevisiae CLN2oe strain, active compounds read high
Method in brief: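 Read-out: yeast growth inhibition, expressed relative to vehicle-only controls. The strain bears an engineered cell-cycle alteration.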

[10] = NCI Yeast Anticancer Drug Screen. Data for the cln2 rad14 strain (AID 165);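 further: 0% = growth equal to vehicle treated cultures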; conditions: S. cerevisiae cln2 rad14 strain, active compounds read high
Method in brief: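 cln2 rad14 yeast strain; compound exposure; growth inhibition read vs vehicle controls.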

[11] = NCI Yeast Anticancer Drug Screen. Data for the bub3 strain (AID 167); conditions: S. cerevisiae bub3 mutant strain, active compounds read high
Method in brief: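 Inhibition values come from growth of compound-treated mutant yeast normalised to vehicle-treated controls.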

[12] = NCI Yeast Anticancer Drug Screen. Data for the wt2 strain (AID 169);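 further: 0% = growth of vehicle-treated yeast cultures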; conditions: S. cerevisiae wt2 strain growth inhibition, active compounds read high
Method in brief: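 Read-out: growth inhibition versus vehicle-treated control cultures after compound exposure of the yeast strain.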

[13] = NCI Yeast Anticancer Drug Screen. Data for the mlh1 strain (AID 171);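 further: 0% = growth of vehicle-treated control cultures of the same strain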; conditions: S. cerevisiae mlh1 strain growth inhibition, active compounds read high
Method in brief: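 Read-out: growth inhibition versus vehicle controls. Strain: engineered yeast with a defined DNA repair or cell cycle defect, compound-treated.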

[14] = NCI Yeast Anticancer Drug Screen. Data for the sgs1 strain (AID 173);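 further: 0% = growth of vehicle-only control cultures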; conditions: S. cerevisiae sgs1 mutant, active compounds read high
Method in brief: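 Read-out: yeast growth inhibition relative to vehicle controls, following compound exposure of a strain with a defined DNA repair/cell cycle alteration.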

[15] = NCI Yeast Anticancer Drug Screen. Data for the mlh1 rad18 strain (AID 175); conditions: S. cerevisiae mlh1 rad18 strain growth inhibition, active compounds read high
Method in brief: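 Yeast w/ defined DNA-repair lesions; compound exposure; growth vs vehicle controls → % inhibition.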

[16] = NCI Yeast Anticancer Drug Screen. Data for the rad18 strain (AID 177); conditions: S. cerevisiae rad18 mutant growth inhibition, active compounds read high
Method in brief: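 Readout: growth inhibition vs vehicle controls. Cells: genetically altered yeast strain, DNA repair defect.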

[17] = at 5.0 µM (retest, dose inferred, filed as 0.5)
[18] = at 50.0 µM (retest, dose inferred, filed as 5.0)

CC1(C)CC(=O)C(/C=N/c2nc(-c3ccccc3)cs2)=C(O)C1
growth inhibition ([1]; at 1.2 µM): 1% | growth inhibition ([1]; at 3.7 µM): 5% | growth inhibition ([1]; at 11.0 µM): 19% | growth inhibition ([1]; at 33.0 µM): 41% | growth inhibition ([1]; at 100.0 µM): 84% (active) | growth inhibition ([2]; at 1.2 µM): 2% | growth inhibition ([2]; at 3.7 µM): 2% | growth inhibition ([2]; at 11.0 µM): 6% | growth inhibition ([2]; at 33.0 µM): 22% | growth inhibition ([2]; at 100.0 µM): 54% | growth inhibition ([3]; at 1.2 µM): -1% | growth inhibition ([3]; at 3.7 µM): 1% | growth inhibition ([3]; at 11.0 µM): 12% | growth inhibition ([3]; at 33.0 µM): 27% | growth inhibition ([3]; at 100.0 µM): 34% | growth inhibition ([4]; at 1.2 µM): -1% | growth inhibition ([4]; at 3.7 µM): -2% | growth inhibition ([4]; at 11.0 µM): 5% | growth inhibition ([4]; at 33.0 µM): 22% | growth inhibition ([4]; at 100.0 µM): 77% (active) | growth inhibition ([5]; at 1.2 µM): -5% | growth inhibition ([5]; at 3.7 µM): -13% | growth inhibition [5, 17]: -3% | growth inhibition ([5]; at 11.0 µM): -4% | growth inhibition ([5]; at 33.0 µM): 40% | growth inhibition [5, 18]: 57% | growth inhibition ([5]; at 50.0 µM): 89.9% (active) | growth inhibition ([5]; at 100.0 µM): 84% (active) | growth inhibition ([6]; at 1.2 µM): 2% | growth inhibition ([6]; at 3.7 µM): 2% | growth inhibition [6, 17]: 0% | growth inhibition ([6]; at 11.0 µM): 8% | growth inhibition ([6]; at 33.0 µM): 35% | growth inhibition [6, 18]: 32% | growth inhibition ([6]; at 50.0 µM): 20.1% | growth inhibition ([6]; at 100.0 µM): 76% (active) | growth inhibition ([7]; at 1.2 µM): 3% | growth inhibition ([7]; at 3.7 µM): 5% | growth inhibition ([7]; at 11.0 µM): 17% | growth inhibition ([7]; at 33.0 µM): 45% | growth inhibition ([7]; at 100.0 µM): 83% (active) | growth inhibition [8, 17]: -5% | growth inhibition [8, 18]: 38% | growth inhibition ([8]; at 50.0 µM): 94.2% (active) | growth inhibition ([9]; at 1.2 µM): -4% | growth inhibition ([9]; at 3.7 µM): -5% | growth inhibition ([9]; at 11.0 µM): 1% | growth inhibition ([9]; at 33.0 µM): 25% | growth inhibition ([9]; at 100.0 µM): 61% | growth inhibition [10, 17]: 35% | growth inhibition [10, 18]: 21% | growth inhibition ([10]; at 50.0 µM): 45.4% | growth inhibition ([11]; at 1.2 µM): -2% | growth inhibition ([11]; at 3.7 µM): -3% | growth inhibition [11, 17]: -19% | growth inhibition ([11]; at 11.0 µM): -1% | growth inhibition ([11]; at 33.0 µM): 23% | growth inhibition [11, 18]: 19% | growth inhibition ([11]; at 50.0 µM): 75.1% (active) | growth inhibition ([11]; at 100.0 µM): 68% | growth inhibition ([12]; at 1.2 µM): -2% | growth inhibition ([12]; at 3.7 µM): 1% | growth inhibition ([12]; at 11.0 µM): 7% | growth inhibition ([12]; at 33.0 µM): 36% | growth inhibition ([12]; at 100.0 µM): 82% (active) | growth inhibition ([13]; at 1.2 µM): 0% | growth inhibition ([13]; at 3.7 µM): 3% | growth inhibition ([13]; at 11.0 µM): 12% | growth inhibition ([13]; at 33.0 µM): 45% | growth inhibition ([13]; at 100.0 µM): 81% (active) | growth inhibition ([14]; at 1.2 µM): 2% | growth inhibition ([14]; at 3.7 µM): 5% | growth inhibition ([14]; at 11.0 µM): 26% | growth inhibition ([14]; at 33.0 µM): 63% | growth inhibition ([14]; at 100.0 µM): 83% (active) | growth inhibition [15, 17]: 10% | growth inhibition [15, 18]: 87% (active) | growth inhibition ([15]; at 50.0 µM): 97% (active) | growth inhibition ([16]; at 1.2 µM): 6% | growth inhibition ([16]; at 3.7 µM): 22% | growth inhibition ([16]; at 11.0 µM): 72% (active) | growth inhibition ([16]; at 33.0 µM): 88% (active) | growth inhibition ([16]; at 100.0 µM): 91% (active)

CCOC1(c2cccc([N+](=O)[O-])c2)c2ccccc2Oc2ccccc21
growth inhibition ([1]; at 1.2 µM): 0% | growth inhibition ([1]; at 3.7 µM): 2% | growth inhibition ([1]; at 11.0 µM): 4% | growth inhibition ([1]; at 33.0 µM): 10% | growth inhibition ([1]; at 100.0 µM): 19% | growth inhibition ([2]; at 1.2 µM): 2% | growth inhibition ([2]; at 3.7 µM): 1% | growth inhibition ([2]; at 11.0 µM): 4% | growth inhibition ([2]; at 33.0 µM): 2% | growth inhibition ([2]; at 100.0 µM): 3% | growth inhibition ([3]; at 1.2 µM): 3% | growth inhibition ([3]; at 3.7 µM): 2% | growth inhibition ([3]; at 11.0 µM): 11% | growth inhibition ([3]; at 33.0 µM): 24% | growth inhibition ([3]; at 100.0 µM): 19% | growth inhibition ([4]; at 1.2 µM): 0% | growth inhibition ([4]; at 3.7 µM): -2% | growth inhibition ([4]; at 11.0 µM): 0% | growth inhibition ([4]; at 33.0 µM): 15% | growth inhibition ([4]; at 100.0 µM): 0% | growth inhibition ([5]; at 1.2 µM): 1% | growth inhibition ([5]; at 3.7 µM): 0% | growth inhibition [5, 17]: 41% | growth inhibition ([5]; at 11.0 µM): 4% | growth inhibition ([5]; at 33.0 µM): 7% | growth inhibition [5, 18]: 69% | growth inhibition ([5]; at 50.0 µM): 51.8% | growth inhibition ([5]; at 100.0 µM): 9% | growth inhibition ([6]; at 1.2 µM): -3% | growth inhibition ([6]; at 3.7 µM): 2% | growth inhibition [6, 17]: 3% | growth inhibition ([6]; at 11.0 µM): 0% | growth inhibition ([6]; at 33.0 µM): 7% | growth inhibition [6, 18]: 23% | growth inhibition ([6]; at 50.0 µM): 26.4% | growth inhibition ([6]; at 100.0 µM): 13% | growth inhibition ([7]; at 1.2 µM): 0% | growth inhibition ([7]; at 3.7 µM): 2% | growth inhibition ([7]; at 11.0 µM): 5% | growth inhibition ([7]; at 33.0 µM): 7% | growth inhibition ([7]; at 100.0 µM): 10% | growth inhibition [8, 17]: 26% | growth inhibition [8, 18]: 60% | growth inhibition ([8]; at 50.0 µM): 57.6% | growth inhibition ([9]; at 1.2 µM): -6% | growth inhibition ([9]; at 3.7 µM): -1% | growth inhibition ([9]; at 11.0 µM): 0% | growth inhibition ([9]; at 33.0 µM): -1% | growth inhibition ([9]; at 100.0 µM): 2% | growth inhibition [10, 17]: 12% | growth inhibition [10, 18]: 30% | growth inhibition ([10]; at 50.0 µM): 3.8% | growth inhibition ([11]; at 1.2 µM): -1% | growth inhibition ([11]; at 3.7 µM): -2% | growth inhibition [11, 17]: 32% | growth inhibition ([11]; at 11.0 µM): 3% | growth inhibition ([11]; at 33.0 µM): 1% | growth inhibition [11, 18]: 77% (active) | growth inhibition ([11]; at 50.0 µM): 51.7% | growth inhibition ([11]; at 100.0 µM): 1% | growth inhibition ([12]; at 1.2 µM): 1% | growth inhibition ([12]; at 3.7 µM): -1% | growth inhibition ([12]; at 11.0 µM): 1% | growth inhibition ([12]; at 33.0 µM): 2% | growth inhibition ([12]; at 100.0 µM): 4% | growth inhibition ([13]; at 1.2 µM): -2% | growth inhibition ([13]; at 3.7 µM): -2% | growth inhibition ([13]; at 11.0 µM): 1% | growth inhibition ([13]; at 33.0 µM): 3% | growth inhibition ([13]; at 100.0 µM): 10% | growth inhibition ([14]; at 1.2 µM): -1% | growth inhibition ([14]; at 3.7 µM): 1% | growth inhibition ([14]; at 11.0 µM): 0% | growth inhibition ([14]; at 33.0 µM): 6% | growth inhibition ([14]; at 100.0 µM): 16% | growth inhibition [15, 17]: 57% | growth inhibition [15, 18]: 79% (active) | growth inhibition ([15]; at 50.0 µM): 62% | growth inhibition ([16]; at 1.2 µM): -1% | growth inhibition ([16]; at 3.7 µM): 1% | growth inhibition ([16]; at 11.0 µM): -12% | growth inhibition ([16]; at 33.0 µM): -9% | growth inhibition ([16]; at 100.0 µM): 12%
